We go through 26 compounds from PubChem BioAssay (NCI).

About 83,000 compounds went through this panel and 20% of them were active in at least one assay; those are over-represented in the sample as a whole.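 Single-concentration screen, 48 h exposure, 96-well plates. Endpoint: percent growth. Below 10 = active.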 Values without a mark were called inactive. Activity calls are given as the source filed them.

The assay relates to HL-60(TB) leukemia. As to the kind of experiment: NCI-60 one-dose screen, 48 h (100 = growth as untreated, 0 = no growth, -100 = all killed). As to conditions: 10 µM unless noted.
As for `c1ccc(CNCCNCc2ccccc2)cc1`, the growth is 105%.

`NCCCN`: the growth is 98.8%.

Consider `CN1CCN(c2ccc3nc4c(nc3c2C(F)(F)F)C(=O)c2ncccc2C4=O)CC1`, for which the growth was -50.4% (active).

With `CCCCCCCCCCCCC[N+](C)(C)Cc1ccccc1`, the growth was -56.7% (active).

For `CCOC(=O)Cn1c(=O)c2c(c3ccccc3n2C)n2nnc(-c3ccccc3)c12`, the growth was 109%.

As to `COc1ccccc1OCC(=O)N1CCCCCC1`, the growth was 93.6%.

For the compound `CC(=O)c1cc2c(o1)C(=O)c1ccccc1C2=O`, the growth was -36.5% (active).

With `Cc1ccc(-n2c(-c3ccccc3)c(-c3ccccc3)c3c(SCC(=O)n4[nH]c(N)cc4=O)ncnc32)cc1`, the growth is 102%.

Regarding `COc1cc(/C=C/C(=O)c2c(C)n([O-])c3ccc(Cl)cc3[n+]2=O)cc(OC)c1OC`, the growth is 12.7%.

Consider `N#C/C(=C\c1ccc(-c2ccccc2)o1)c1nc(-c2ccco2)cs1`, for which the growth is 99.3%.

In the case of `CC1CN(Cc2ccccc2)C(=O)NC1=O` (stereo unspecified), the growth is 88.7%.

On to `NCCCNc1nc2ccccc2c2c(=O)c3cc(F)cc(Cl)c3sc12`, for which the growth was 75.5%.

Consider `O=C(CCc1nnc2sc(-c3ccc(Cl)cc3Cl)nn12)c1nc2ncccc2[nH]1`, for which the growth was 3.13% (active).

On to `CCCS(=O)(=O)Nc1cccc(Nc2ncnc3cc(NC(=O)CCl)ccc23)c1Cl`, for which the growth is -35.5% (active).

Take `O=S(=O)(Nc1ccc2ccccc2c1)c1ccc(-c2cnc(C3CC3)o2)cc1`: the growth was -28% (active).

As for `N#Cc1nn(-c2ccccn2)c(N)c1C#N`, the growth was 96.1%.

For `c1ccc(-c2nc3nonc3nc2-c2ccccc2)cc1`, the growth was 85.3%.

Take `COc1cc2c(cc1OCCCCN1CCN(C(=S)SCCC(C#N)(c3ccccc3)c3ccccc3)CC1)N=C[C@@H]1CCCN1C2=O`: the growth is -40.8% (active).

With `Cc1nc2sc(C(=O)Nc3ccccc3)c(N)c2cc1C(O)c1ccccc1` (stereo unspecified), the growth was -54% (active).

As for `COc1ccc(-c2cc(-c3cccnc3)nc3sc4c(Cl)nnnc4c23)cc1OC`, the growth was 85.4%.

Take `Cc1cc2c(cc1C)N(C(=O)CCl)CCN2C(=O)CCl`: the growth is -41.3% (active).

Take `Nc1cc(Cl)cc2cccnc12`: the growth was 72.3%.

`CCOC(=O)Nc1nn[nH]n1`: the growth is 47.7%.

Turning to `COc1ccc(-c2n/c(=C\c3c(O)[nH]c4ccc(OC)cc34)cc3c2=Nc2ccccc2-3)cc1`, the growth is 81%.

As for `CN1CCN(Cc2ccc(NC(=O)c3cncc(C#Cc4cnc(N)c5ccncc45)c3)cc2C(F)(F)F)CC1`, the growth was -9.61% (active).

Turning to `C=CCN1C(=O)/C(=C\c2ccc3c(c2)CCC3)SC1=S`, the growth is 79%.
